Experimental data: the OligoGym collection

molecular target: FCHSD2; assay: pooled miR-30 sensor sort-seq; sequence = guide strand; settings: shRNA
Also: reference of the scale not given here.

Question: With TTTAAGCTTCTCACTGTCCTTG as the sequence, how does the sensor-assay potency score (higher = more potent) read?
Answer: 0.228

Question: With TTTCTGATTCTAACTGTCGGCT as the sequence, how does the sensor-assay potency score (higher = more potent) read?
Answer: -0.5

Question: With TTCGGTATCTGCATTAAGCGAG as the sequence, how does the sensor-assay potency score (higher = more potent) read?
Answer: 0.0519

Question: How did the sensor-assay potency score (higher = more potent) turn out when TTTTCTTGCAAAAACAGCTGAA was run?
Answer: -0.0894

Question: For TATCTTCAAACTCTTCGCCTTC, which sensor-assay potency score (higher = more potent) is on record?
Answer: -0.452

Question: Which sensor-assay potency score (higher = more potent) does the source give for TTATCTTCAAACTCTTCGCCTT here?
Answer: -0.0794

Question: TGCTTTAGCAGGTCCAACCGGG was tested. Which sensor-assay potency score (higher = more potent) did it give?
Answer: -0.504

Question: TAACTTTACACTTGCCTTCTGT was tested. Which sensor-assay potency score (higher = more potent) did it give?
Answer: -0.129

Question: TAGCTTTGGAATTACACTCAGA was tested. Which sensor-assay potency score (higher = more potent) did it give?
Answer: -0.799

Question: How did the sensor-assay potency score (higher = more potent) turn out when TAGGAATAAACAACTTTGCAGG was run?
Answer: -0.656

Question: Which sensor-assay potency score (higher = more potent) does the source give for TTCTGTTCTAGCTCTGCTCGGC here?
Answer: -0.12

Question: TTTAGCTAAATCTTTCACTGTC was tested. Which sensor-assay potency score (higher = more potent) did it give?
Answer: 1.33

molecular target: FCRL4; assay: as above; settings: shRNA

Question: With TATTTGAACTTGCTTGTGGGAT as the sequence, how does the sensor-assay potency score (higher = more potent) read?
Answer: -0.378

Question: How did the sensor-assay potency score (higher = more potent) turn out when TAGGCTGAGAGTCTGTAGCTTT was run?
Answer: 0.173

Question: With TACATCAACATACAACGACTGA as the sequence, how does the sensor-assay potency score (higher = more potent) read?
Answer: -0.697

Question: Which sensor-assay potency score (higher = more potent) does the source give for TAGAGCTGATCTTTCCAGCTGA here?
Answer: 0.365

Question: Which sensor-assay potency score (higher = more potent) does the source give for TAGAACTGAAATCCATTGCAAG here?
Answer: -0.914

Question: For TTGCATAGAACTGAAATCCATT, which sensor-assay potency score (higher = more potent) is on record?
Answer: -0.778

Question: With TTATCCTCTAGAAGTGTCCTGG as the sequence, how does the sensor-assay potency score (higher = more potent) read?
Answer: 0.145

Question: TAGACAACTGAGACATCCTTAT was tested. Which sensor-assay potency score (higher = more potent) did it give?
Answer: -0.682

Question: Which sensor-assay potency score (higher = more potent) does the source give for TTATTTTGAAATTTGATCTAAA here?
Answer: -0.106

Question: For TTCTCTGTTGCATAGAACTGAA, which sensor-assay potency score (higher = more potent) is on record?
Answer: -0.545

Question: With TGTTATTTGAACTTGCTTGTGG as the sequence, how does the sensor-assay potency score (higher = more potent) read?
Answer: 0.392

Question: TTATTTGAACTTGCTTGTGGGA was tested. Which sensor-assay potency score (higher = more potent) did it give?
Answer: -0.64

molecular target: FER1L6; assay: as above; settings: shRNA

Question: With TTTTCTGGTACAATCTCCGGGG as the sequence, how does the sensor-assay potency score (higher = more potent) read?
Answer: 0.181

Question: Which sensor-assay potency score (higher = more potent) does the source give for TTGCTTGCACAGACCAACCAGC here?
Answer: -0.415

Question: How did the sensor-assay potency score (higher = more potent) turn out when TAAAATGACATCTTCAGTGTTC was run?
Answer: 0.481

Question: For TAGCGAATCTGAAATATCGTGC, which sensor-assay potency score (higher = more potent) is on record?
Answer: 0.395

Question: TTCTTCTGCTGTAACTAGGTGG was tested. Which sensor-assay potency score (higher = more potent) did it give?
Answer: -0.362

Question: Which sensor-assay potency score (higher = more potent) does the source give for TTCTTCTATACTTTCTTCCAGG here?
Answer: -0.684

Question: TTGACTATCTTTCGCAGCCTTG was tested. Which sensor-assay potency score (higher = more potent) did it give?
Answer: -0.891

Question: How did the sensor-assay potency score (higher = more potent) turn out when TAGAGTCTCACATAGAATCTGG was run?
Answer: -0.448

Question: TAACTTTTTCTTCTGCTGCTGA was tested. Which sensor-assay potency score (higher = more potent) did it give?
Answer: 0.239

Question: For TTTGTCTCCATCCTGTTCGTTG, which sensor-assay potency score (higher = more potent) is on record?
Answer: -0.562

Question: For TTTTTCTGGTACAATCTCCGGG, which sensor-assay potency score (higher = more potent) is on record?
Answer: 0.00268

Question: How did the sensor-assay potency score (higher = more potent) turn out when TTAGTCAACAGTTTTGATCTTC was run?
Answer: 0.643

molecular target: FEZ1; assay: as above; settings: shRNA

Question: With TTGCTCAGTGACCTCCTGCAGC as the sequence, how does the sensor-assay potency score (higher = more potent) read?
Answer: -0.806

Question: With TAGTCTTAAGAGTATAAGCTGT as the sequence, how does the sensor-assay potency score (higher = more potent) read?
Answer: -0.799

Question: With TTCTCGTAAGGAATGACTGTGT as the sequence, how does the sensor-assay potency score (higher = more potent) read?
Answer: -0.149
